From PubChem BioAssay (NCI)
About 83,000 compounds went through this panel and 20% of them were active in at least one assay; those are over-represented in the sample as a whole.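 Activity criterion: percent growth below 10, measured after cells in 96-well plates were exposed to a single compound concentration for 48 hours.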 Activity calls are given as the source filed them.

How the values were obtained:
Test in all cases: NCI-60 one-dose screen, 48 h (100 = growth as untreated, 0 = no growth, -100 = all killed)
Settings in all cases: 10 µM unless noted
NCI/ADR-RES ovarian = test system: NCI/ADR-RES ovarian
T-47D breast = test system: T-47D breast
BT-549 breast = test system: BT-549 breast
MDA-MB-435 melanoma = test system: MDA-MB-435 melanoma
SW-620 colon = test system: SW-620 colon
MCF7 breast = test system: MCF7 breast
HCT-116 colon = test system: HCT-116 colon
HCC-2998 colon = test system: HCC-2998 colon
KM12 colon = test system: KM12 colon

Measured: growth

CCNc1nc(Cl)nc(NCC)n1
inactive: NCI/ADR-RES ovarian 101% | T-47D breast 91% | BT-549 breast 108% | MDA-MB-435 melanoma 94.8% | SW-620 colon 101% | MCF7 breast 98.7% | HCT-116 colon 88.1% | HCC-2998 colon 104% | KM12 colon 106%

COC(=O)[C@@H](C)C[C@H](Cc1ccccc1)NC(=O)c1csc([C@@H](C[C@H](C(C)C)N(C)C(=O)[C@@H](NC(=O)[C@H]2CCCCN2C)C2CC2)OC(C)=O)n1
inactive: T-47D breast 73% | SW-620 colon 48.4% | MCF7 breast 16.3% | HCC-2998 colon 15.9%
active: NCI/ADR-RES ovarian 8.28% | BT-549 breast -30.6% | MDA-MB-435 melanoma -12.1% | HCT-116 colon 7.53% | KM12 colon 5.07%

N#CC1(C#N)C(c2ccc(N(CCCl)CCCl)cc2)OC23CCCCC2C1(C#N)C(=N)O3 (stereo not drawn)
inactive: NCI/ADR-RES ovarian 71% | T-47D breast 65.6% | BT-549 breast 84.6% | MDA-MB-435 melanoma 101% | SW-620 colon 88.6% | MCF7 breast 49.3% | HCT-116 colon 89.2% | HCC-2998 colon 95.2% | KM12 colon 100%

O=C(CCCC1CCCCC1)OCC(Cl)(Cl)Cl
inactive: NCI/ADR-RES ovarian 102% | T-47D breast 101% | BT-549 breast 117% | MDA-MB-435 melanoma 111% | SW-620 colon 107% | MCF7 breast 95.5% | HCT-116 colon 103% | HCC-2998 colon 88.4% | KM12 colon 105%

O=C(Nc1ccncc1F)c1cn(CC2CC2)c2ccccc12
inactive: NCI/ADR-RES ovarian 101% | T-47D breast 92.3% | BT-549 breast 94.4% | MDA-MB-435 melanoma 106% | SW-620 colon 105% | MCF7 breast 94.9% | HCT-116 colon 99.5% | HCC-2998 colon 106% | KM12 colon 104%

CN1CCCCC1C(C)(O)c1ccccc1 (stereo not drawn)
inactive: NCI/ADR-RES ovarian 96.1% | T-47D breast 92.2% | BT-549 breast 87.4% | MDA-MB-435 melanoma 99.2% | SW-620 colon 110% | MCF7 breast 85.7% | HCT-116 colon 93% | HCC-2998 colon 115% | KM12 colon 106%

COC(=O)[C@H](Cc1ccccc1)NC(=O)c1csc([C@@H](C[C@H](C(C)C)N(C)C(=O)[C@@H](NC(=O)[C@H]2CCCN2C)C2CC2)OC(C)=O)n1
active: MDA-MB-435 melanoma -31.2% | HCT-116 colon -2.44%
inactive: NCI/ADR-RES ovarian 53.3% | T-47D breast 54.5% | BT-549 breast 20.6% | SW-620 colon 24.5% | MCF7 breast 20.4% | HCC-2998 colon 27.8% | KM12 colon 12.6%

CC(C)COC(C[N+](=O)[O-])C(Cl)(Cl)Cl (stereo not drawn)
inactive: NCI/ADR-RES ovarian 94.2% | T-47D breast 111% | BT-549 breast 106% | MDA-MB-435 melanoma 111% | SW-620 colon 107% | MCF7 breast 98.8% | HCT-116 colon 111% | HCC-2998 colon 102% | KM12 colon 104%

O=Cc1cn(Cc2ccc(Cl)cc2)c2ccccc12
inactive: NCI/ADR-RES ovarian 90.6% | T-47D breast 24.4% | BT-549 breast 92.7% | MDA-MB-435 melanoma 104% | SW-620 colon 68.1% | MCF7 breast 55.5% | HCT-116 colon 63.2% | HCC-2998 colon 98% | KM12 colon 109%

C[C@]12CC[C@@H]3c4ccc(Oc5nc(N6CC6)nc(N6CC6)n5)cc4CC[C@H]3[C@@H]1CCC2=O
inactive: NCI/ADR-RES ovarian 41.2% | T-47D breast 33.7% | BT-549 breast 53.9% | MDA-MB-435 melanoma 48.5% | SW-620 colon 25.1% | MCF7 breast 20.6% | HCT-116 colon 26.7% | HCC-2998 colon 37% | KM12 colon 50%

CC1CN1CCCCN1CC1C (stereo not drawn)
inactive: NCI/ADR-RES ovarian 108% | T-47D breast 101% | BT-549 breast 103% | MDA-MB-435 melanoma 111% | SW-620 colon 105% | MCF7 breast 93.8% | HCT-116 colon 95.7% | HCC-2998 colon 94.2% | KM12 colon 104%

CC1(C)N=C(N)N=C(N)N1c1ccc(CCC(=O)Nc2ccc(S(=O)(=O)F)cc2)c(Cl)c1
inactive: NCI/ADR-RES ovarian 58.4% | T-47D breast 70.5% | BT-549 breast 51% | MDA-MB-435 melanoma 37.7% | SW-620 colon 24.8% | MCF7 breast 15.1% | HCT-116 colon 26.8% | HCC-2998 colon 14.3% | KM12 colon 12.2%

O=C(O)c1ccc([S-])cc1.[Au+].c1ccc(CN2[CH-]N(Cc3ccccc3)C(c3ccccc3)=C2c2ccccc2)cc1
active: NCI/ADR-RES ovarian 3.13% | T-47D breast -66.5% | BT-549 breast -21.2% | MDA-MB-435 melanoma -9.04% | SW-620 colon -50.2% | MCF7 breast -86.1% | HCT-116 colon -84.7% | HCC-2998 colon -72.7% | KM12 colon -26.1%

COc1ccc(NC([Se])=NC23CC4CC(CC(C4)C2)C3)cc1
inactive: BT-549 breast 11.3% | MDA-MB-435 melanoma 20% | MCF7 breast 11.4% | HCC-2998 colon 14.6%
active: NCI/ADR-RES ovarian 1.9% | T-47D breast -11.7% | SW-620 colon 2.24% | HCT-116 colon 1.65% | KM12 colon 5.4%

CC1=C2[C@@H](CC1)[C@]1(C)O[C@@](C(C)C)(C[C@H]1O)[C@H]2OC(=O)C1CC1c1ccccc1 (stereo partly drawn)
inactive: NCI/ADR-RES ovarian 77.4% | T-47D breast 53.4% | BT-549 breast 81.4% | MDA-MB-435 melanoma 98.4% | SW-620 colon 101% | MCF7 breast 92.2% | HCT-116 colon 90.7% | HCC-2998 colon 115% | KM12 colon 92%

CC1(C)N=C(N)N=C(N)N1c1cccc(CCCCc2ccc(Cl)c(S(=O)(=O)F)c2)c1
inactive: NCI/ADR-RES ovarian 104% | T-47D breast 86.6% | BT-549 breast 51.8% | MDA-MB-435 melanoma 35.8% | SW-620 colon 30.9% | MCF7 breast 28.8% | HCT-116 colon 17.7% | HCC-2998 colon 35.1% | KM12 colon 22.3%

COC(=O)[C@@H](C[C@H](Cc1ccccc1)NC(=O)c1csc([C@@H](C[C@H](C(C)C)N(C)C(=O)[C@@H](NC(=O)[C@H]2CCCCN2C)C(C)C)OC(C)=O)n1)NC(=O)OCc1ccccc1
active: BT-549 breast -28% [9.5 µM] | MDA-MB-435 melanoma -36% [9.5 µM] | HCT-116 colon 1.64% [9.5 µM] | KM12 colon 1.08% [9.5 µM]
inactive: NCI/ADR-RES ovarian 13.9% [9.5 µM] | T-47D breast 78.8% [9.5 µM] | SW-620 colon 26.1% [9.5 µM] | MCF7 breast 27.8% [9.5 µM] | HCC-2998 colon 19.5% [9.5 µM]

Brc1ccc2c(c1)c(-c1nc(-c3c[nH]c4ncccc34)cs1)cn2CCN1CCOCC1
inactive: NCI/ADR-RES ovarian 50.3% | BT-549 breast 77.6% | MDA-MB-435 melanoma 85.7% | SW-620 colon 85.8% | MCF7 breast 18.3% | HCT-116 colon 68.1% | HCC-2998 colon 88.7% | KM12 colon 40.3%
active: T-47D breast 1.14%

COC(=O)[C@@]1(O)C[C@H]2O[C@]1(C)n1c3ccccc3c3c4c(c5c6ccccc6n2c5c31)C(=O)NC4
active: NCI/ADR-RES ovarian -40.2% | T-47D breast -37.4% | BT-549 breast -73.9% | MDA-MB-435 melanoma -90.2% | SW-620 colon -19.7% | MCF7 breast -40.7% | HCT-116 colon -4.08% | HCC-2998 colon -53.4% | KM12 colon -13.9%

COC(=O)[C@H](Cc1ccccc1)NNC(=O)c1csc([C@@H](C[C@H](C(C)C)N(C)C(=O)[C@@H](NC(=O)[C@H]2CCCCN2C)C2CC2)OC(C)=O)n1
active: BT-549 breast -0.476% | MDA-MB-435 melanoma -55.8% | HCT-116 colon 1.19% | KM12 colon 5.13%
inactive: NCI/ADR-RES ovarian 32.9% | T-47D breast 37.7% | SW-620 colon 24.4% | MCF7 breast 16.3% | HCC-2998 colon 10.8%

CC12CCC3C(CCC4=CC(=O)CCC43CF)C1CCC2=O (stereo not drawn)
inactive: NCI/ADR-RES ovarian 108% | T-47D breast 39.4% | BT-549 breast 97.2% | MDA-MB-435 melanoma 100% | SW-620 colon 126% | MCF7 breast 130% | HCT-116 colon 110% | HCC-2998 colon 140% | KM12 colon 117%

O=[N+]([O-])CC(O)C(Cl)(Cl)Cl (stereo not drawn)
inactive: NCI/ADR-RES ovarian 104% | T-47D breast 89.6% | BT-549 breast 58% | MDA-MB-435 melanoma 103% | SW-620 colon 95.8% | MCF7 breast 95.5% | HCT-116 colon 102% | HCC-2998 colon 106% | KM12 colon 107%

O=C(CC1(O)C(=O)N(Cc2ccccc2)c2ccc(Br)cc21)c1ccc(C(=O)NCC2CCC3(CC2)OOC2(CCCCC2)OO3)cc1 (stereo not drawn)
inactive: BT-549 breast 33.9% | MCF7 breast 31.5% | HCT-116 colon 35.5% | HCC-2998 colon 102%
active: NCI/ADR-RES ovarian -44.8% | T-47D breast -29.2% | MDA-MB-435 melanoma 4.94% | SW-620 colon -16.5% | KM12 colon -57.5%

Cc1cnc(/C=C/C(=O)O)cc1-c1cc2c(cc1C)C(C)(C)CCC2(C)C
inactive: NCI/ADR-RES ovarian 78.7% | T-47D breast 80.3% | BT-549 breast 69% | MDA-MB-435 melanoma 83.8% | SW-620 colon 86.6% | MCF7 breast 21.8% | HCT-116 colon 57.2% | HCC-2998 colon 85.3% | KM12 colon 57.3%

Cc1ccc(C(=O)NCCCOc2ccc(N3C(N)=NC(N)=NC3(C)C)cc2Cl)cc1S(=O)(=O)F
inactive: NCI/ADR-RES ovarian 108% | T-47D breast 104% | BT-549 breast 64.8% | MDA-MB-435 melanoma 73.1% | SW-620 colon 65.1% | MCF7 breast 75.4% | HCT-116 colon 62.2% | HCC-2998 colon 89.8% | KM12 colon 74.4%

O=C1Nc2ccccc2C2c3cccn3-c3ccccc3CN12 (stereo not drawn)
active: MDA-MB-435 melanoma -15%
inactive: NCI/ADR-RES ovarian 20.9% | T-47D breast 27.7% | BT-549 breast 50.7% | SW-620 colon 24.5% | MCF7 breast 38.8% | HCT-116 colon 41.7% | HCC-2998 colon 71.1% | KM12 colon 30.3%

[Au+].[N-]=C=O.c1ccc(CN2[CH-]N(Cc3ccccc3)C(c3ccccc3)=C2c2ccccc2)cc1
inactive: NCI/ADR-RES ovarian 109% | T-47D breast 52.4% | BT-549 breast 89.8% | MDA-MB-435 melanoma 101% | SW-620 colon 89.6% | MCF7 breast 46.1% | HCT-116 colon 67.6% | HCC-2998 colon 79.9% | KM12 colon 90.4%
